Assay results: PubChem BioAssay (Tox21)
Unmarked numbers belong to inactive results. Records with an inconclusive call do not appear. Entries that show only a call come without a potency. Calls of active or inactive are those of the source. Unless noted, the call rests on the fitted dose curve; in most records, active means well fitted curve in the direction sought with a large enough effect in the repeat runs; inconclusive means weak or mixed curves; inactive means no such curve, though single readings can be large; an effect the other way counts as inactive or inconclusive.

Assays:
[1] = qHTS assay to identify small molecule agonists of the hypoxia (HIF-1) signaling pathway - cell viability counter screen (AID 1224844; calls by dose curve; further: nearly all actives have a fitted effect of over 50% in size; further: potency means the concentration at half of the fitted maximal effect)
Procedure, shortened: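 Tox21 10K compounds were added to HRE-bla ME-180 cells (0.5% dialyzed FBS) and incubated 17 hrs at 37C; ATP-based CellTiter-Glo luminescence then reported cell viability in the same wells.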

[2] = qHTS assay to identify small molecule agonists of the hypoxia (HIF-1) signaling pathway (AID 1224846; active means well fitted activation curve with a large enough effect in the signal ratio in the repeat runs, not every such curve was filed as active; the % refers to the signal ratio)
Procedure, shortened: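 Steps: seed ME-180 HRE-bla cells (2,000/well, 0.5% dialyzed FBS); incubate 5 hrs at 37C; pin-transfer compounds or DMSO; incubate 17 hrs; add LiveBLAzer B/G substrate CCF4-AM; measure reporter activation by FRET.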

[3] = qHTS assay to identify small molecule agonists of H2AX - cell viability counter screen (AID 1224847; calls by dose curve; further: nearly all actives have a fitted effect of over 30% in size; further: potency means the concentration at half of the fitted maximal effect)
Procedure, shortened: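 Read-out: CellTiter-Glo luminescence, 30 min RT. Cells: wild-type CHO-K1, 1000/well, 10% FBS, plated overnight at 37C. Treatment: 15 concentrations, 3 hr, 37C, 0.76% DMSO.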

[4] = qHTS assay to identify small molecule antagonists of the estrogen related receptor (ERR) signaling pathway from Tox21 library (AID 1224848); further: nearly all actives have a fitted effect of over 50% in size; further: potency means the concentration at half of the fitted maximal effect
Procedure, shortened: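 Cells: ERR line, 2,000/well; 6 h preincubation 37 C/5% CO2. Cpd in DMSO via pin tool; 18 h, 37 C. ONE-Glo, 30 min RT, luminescence.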

[5] = qHTS assay to identify small molecule agonists of the estrogen related receptor (ERR) signaling pathway from Tox21 library (AID 1224849; calls by dose curve; further: nearly all actives have a fitted effect of over 15% in size); settings: ERR reporter cell line, ONE-Glo luciferase, 18 h; at 92.4 µM (top of the series) unless noted
Procedure, shortened: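 Agonist signal is luciferase luminescence from an ERR reporter cell line treated 18 h at 37 C with DMSO-dissolved compounds, read 30 min after ONE-Glo addition at room temperature.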

[6] = qHTS RealTime-Glo MT Cell Viability Assay in HepG2 cells - 24 hour (AID 1224867); further: nearly all actives have a fitted effect of over 50% in size; further: potency means the concentration at half of the fitted maximal effect
Procedure, shortened: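 Luminescence read-out: viable HepG2 cells reduce a prosubstrate to a NanoLuc substrate, giving a signal proportional to live cell number. Reads taken at 0, 8, 16, 24, 32 and 40 h of compound exposure at 37 C.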

[7] = qHTS RealTime-Glo MT Cell Viability Assay in HEK293 cells - 32 hour (AID 1224868); further: nearly all actives have a fitted effect of over 50% in size; further: potency means the concentration at half of the fitted maximal effect
Procedure, shortened: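 Nonlytic real-time viability readout: viable cells convert prosubstrate to NanoLuc substrate, giving luminescence proportional to live cell number. HEK293, 600 cells/well, compound added after 5 h, continuous culture at 37 C.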

[8] = A CellTox Green Cytotoxicity Assay to monitor cytotoxicity in HEK293 cells - 0 hour (AID 1224869); further: nearly all actives have a fitted effect of over 50% in size
Procedure, shortened: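 Cytotoxicity was tracked continuously in HEK293 cells by a DNA-binding dye excluded from viable cells. Compounds were transferred in DMSO 5 h after seeding; fluorescence was recorded at intervals up to 40 h.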

[9] = qHTS assay to identify small molecule agonists of H2AX (AID 1224845; active means well fitted activation curve with a large enough effect in the signal ratio in the repeat runs, not every such curve was filed as active; the % refers to the signal ratio)
Procedure, shortened: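 Wild-type CHO-K1 cells plated overnight, then exposed 3 hr at 37C to compounds at 15 concentrations (0.76% DMSO). Lysed, then HTRF anti-pH2AX(S139)-cryptate/anti-H2AX-d2 detection after 24 hr at room temperature; emissions 665 and 620 nm.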

O=C(C(=O)c1ccccc1)c1ccccc1
Potency [1]: inactive | outcome [2]: inactive | Potency [3]: inactive | Potency [4]: inactive | activity change, positive = activation [5]: 5.83% | Potency [6]: inactive | Potency [7]: inactive

CC1=NN(c2ccc(C(=O)O)cc2)C(=O)C1
Potency [1]: inactive | outcome [2]: inactive | Potency [3]: inactive | Potency [6]: inactive | Potency [7]: inactive | Potency [8]: inactive

Nc1c(I)cc(I)c(C(=O)N(CCC(=O)O)c2ccccc2)c1I
Potency [1]: inactive | Potency [9]: inactive | outcome [2]: inactive | Potency [3]: inactive | Potency [6]: inactive | Potency [7]: inactive | Potency [8]: inactive

CCC1(C)CC(=O)NC1=O (stereo not drawn)
Potency [1]: inactive | Potency [9]: inactive | Potency [3]: inactive | Potency [6]: inactive | Potency [7]: inactive | Potency [8]: inactive

CO[C@H]1C=CO[C@@]2(C)Oc3c(C)c(O)c4c(O)c(c5c(c4c3C2=O)=NC2(CCN(CC(C)C)CC2)N=5)NC(=O)/C(C)=C\C=C/[C@H](C)[C@H](O)[C@@H](C)[C@@H](O)[C@@H](C)[C@H](OC(C)=O)[C@@H]1C
outcome [2]: inactive | Potency [3]: 98.6 µM (active) | Potency [4]: 30 µM (active) | activity change, positive = activation [5]: -63.3% | Potency [7]: 38.1 µM (active) | Potency [8]: inactive

Cc1cc(C(=C2C=CC(=Nc3ccc(S(=O)(=O)O)cc3S(=O)(=O)O)C=C2)c2ccc(Nc3ccc(S(=O)(=O)O)cc3)cc2)ccc1N
Potency [1]: inactive | outcome [2]: inactive | Potency [3]: inactive | Potency [6]: inactive | Potency [7]: inactive | Potency [8]: inactive

Nc1ccc(C(=O)OCCCOC(=O)c2ccc(N)cc2)cc1
Potency [1]: inactive | Potency [9]: inactive | outcome [2]: inactive | Potency [6]: inactive | Potency [7]: 43.6 µM (active) | Potency [8]: inactive

CCCCCCCC/C=C\CCCCCCCC(=O)OC(CO)CO
Potency [1]: inactive | Potency [9]: inactive | outcome [2]: inactive | Potency [3]: inactive | Potency [6]: inactive | Potency [7]: inactive | Potency [8]: inactive

O=C(c1ccc(O)cc1)c1ccc(Cl)cc1
Potency [1]: inactive | outcome [2]: inactive | Potency [6]: inactive | Potency [7]: 25.1 µM (active) | Potency [8]: inactive

Cc1cc2nc3ccc(=[N+](C)C)cc-3sc2cc1N
Potency [1]: 5.35 µM (active) | outcome [2]: inactive | Potency [3]: 24.7 µM (active) | Potency [4]: 0.531 µM (active) | activity change, positive = activation [5]: -65.1% [at 42.5 µM] | Potency [6]: 16.9 µM (active) | Potency [7]: 2.39 µM (active) | Potency [8]: inactive

CO[C@@]12[C@H](COC(N)=O)C3=C(C(=O)C(C)=C(N)C3=O)N1C[C@@H]1N[C@@H]12
Potency [1]: 9.52 µM (active) | Potency [3]: inactive | Potency [4]: 8.41 µM (active) | activity change, positive = activation [5]: -55.2% [at 42.5 µM] | Potency [6]: 6.01 µM (active) | Potency [7]: 0.848 µM (active) | Potency [8]: inactive

CC(C)=CC=O
Potency [1]: inactive | outcome [2]: inactive | Potency [3]: inactive | Potency [6]: inactive | Potency [7]: inactive | Potency [8]: inactive

COCCOC(=O)C1=C(C)NC(C)=C(C(=O)OC/C=C/c2ccccc2)C1c1cccc([N+](=O)[O-])c1 (stereo not drawn)
Potency [1]: inactive | Potency [4]: 7.5 µM (active) | activity change, positive = activation [5]: -61.8% [at 42.5 µM] | Potency [8]: inactive

CCOC(=O)[C@@H](C)Oc1ccc(Oc2nc3ccc(Cl)cc3o2)cc1
Potency [1]: inactive | Potency [9]: inactive | outcome [2]: inactive | Potency [4]: 48.6 µM (active) | activity change, positive = activation [5]: -39.1% | Potency [7]: 21.9 µM (active)

c1cc[c]([Bi]([c]2ccccc2)[c]2ccccc2)cc1
Potency [1]: inactive | outcome [2]: inactive | Potency [4]: 61.1 µM (active) | activity change, positive = activation [5]: -40.9% | Potency [6]: inactive

CC1=C(/C=C/C(C)=C\C=C\C(C)=C\C(=O)O)C(C)(C)CCC1
Potency [1]: 49 µM (active) | Potency [3]: inactive | Potency [7]: inactive | Potency [8]: inactive

CC[C@@H]([C@H](C)O)n1ncn(-c2ccc(N3CCN(c4ccc(OC[C@@H]5CO[C@@](Cn6cncn6)(c6ccc(F)cc6F)C5)cc4)CC3)cc2)c1=O
Potency [9]: inactive | outcome [2]: inactive | Potency [3]: 19.6 µM (active) | Potency [7]: 3.01 µM (active)

NC(=O)Cn1c(=O)cc(CCN2CCN(c3nccc4sccc34)CC2)c2ccc(F)cc21
Potency [1]: inactive | Potency [9]: inactive | outcome [2]: inactive | Potency [4]: 54.5 µM (active) | activity change, positive = activation [5]: -34.9% | Potency [7]: 43.6 µM (active)

CCCCC1C(=O)N(c2ccccc2)N(c2ccc(O)cc2)C1=O (stereo not drawn)
Potency [9]: inactive | outcome [2]: inactive | Potency [4]: 21.1 µM (active) | activity change, positive = activation [5]: -65.4% [at 42.5 µM] | Potency [8]: inactive

CCC(C)=O
Potency [1]: inactive | outcome [2]: inactive | Potency [3]: inactive | Potency [4]: inactive | Potency [6]: inactive | Potency [7]: inactive | Potency [8]: inactive

O=C(Nc1ccccc1)Nc1ccccc1
Potency [1]: inactive | Potency [9]: inactive | outcome [2]: inactive | Potency [4]: inactive | activity change, positive = activation [5]: 28.3% (active) | Potency [6]: inactive | Potency [8]: inactive

CN1CCN(CCCN2c3ccccc3Sc3ccc(S(=O)(=O)N(C)C)cc32)CC1
outcome [2]: inactive | Potency [4]: 26.6 µM (active) | activity change, positive = activation [5]: -33.1% [at 42.5 µM]

CC(C)(C)CC(C)(C)c1ccc(OCCO)cc1
Potency [1]: inactive | Potency [9]: inactive | Potency [3]: 100 µM (active) | Potency [4]: 3.83 µM (active) | activity change, positive = activation [5]: -58.8% | Potency [6]: inactive | Potency [7]: 5.46 µM (active)

CC(C)C(OC(=O)c1ccccc1)C(C)(C)COC(=O)c1ccccc1 (stereo not drawn)
Potency [1]: inactive | Potency [9]: inactive | outcome [2]: inactive | Potency [6]: inactive | Potency [7]: inactive

COc1ccccc1N=Nc1c(S(=O)(=O)O)cc2cc(S(=O)(=O)O)cc(NC(C)=O)c2c1O
Potency [1]: inactive | outcome [2]: inactive | Potency [3]: 42.3 µM (active) | activity change, positive = activation [5]: -27.5% | Potency [6]: inactive | Potency [7]: inactive | Potency [8]: inactive

CC(C)(C)C(=O)C(Oc1ccc(Cl)cc1)n1ccnc1 (stereo not drawn)
Potency [9]: inactive | outcome [2]: inactive | Potency [3]: inactive | activity change, positive = activation [5]: -21.7% [at 42.5 µM] | Potency [6]: inactive | Potency [8]: inactive

O=C(N/N=C/c1ccc([N+](=O)[O-])o1)c1ccc(O)cc1
Potency [1]: inactive | Potency [3]: inactive | Potency [8]: inactive

CSc1ccc(Oc2ccc(S(N)(=O)=O)cc2CN(C)C)cc1C
Potency [1]: inactive | Potency [9]: inactive | outcome [2]: inactive | Potency [4]: 5.45 µM (active) | activity change, positive = activation [5]: -34.7% | Potency [7]: 43.6 µM (active) | Potency [8]: inactive

Cc1oc(C)c(C(=O)Nc2ccccc2)c1C
Potency [1]: inactive | outcome [2]: inactive | Potency [4]: 17.2 µM (active) | activity change, positive = activation [5]: -47.2% | Potency [6]: inactive | Potency [7]: 24.5 µM (active) | Potency [8]: inactive

CCN(CC)CCNC(=O)c1ccc(NC(C)=O)cc1
Potency [1]: inactive | Potency [9]: inactive | Potency [3]: inactive | Potency [6]: inactive | Potency [7]: inactive

CC(C)OCC1CO1 (stereo not drawn)
Potency [1]: inactive | outcome [2]: inactive | Potency [3]: inactive | Potency [4]: inactive | activity change, positive = activation [5]: -0.395% | Potency [6]: inactive | Potency [7]: inactive | Potency [8]: inactive

Brc1cc(-c2ccc(Br)c(Br)c2Br)cc(Br)c1Br
Potency [1]: inactive | outcome [2]: inactive | Potency [3]: inactive | Potency [6]: inactive | Potency [7]: inactive | Potency [8]: inactive

NC(=O)Nc1ccc(Cl)c(Cl)c1
Potency [1]: inactive | outcome [2]: inactive | Potency [3]: inactive | Potency [4]: inactive | activity change, positive = activation [5]: 4.97% | Potency [6]: inactive | Potency [8]: inactive

C[C@@H]1C[C@H]2[C@@H]3CCC4=CC(=O)C=C[C@]4(C)[C@@]3(F)[C@@H](O)C[C@]2(C)[C@@]1(O)C(=O)CO
Potency [3]: inactive | Potency [6]: inactive | Potency [7]: inactive | Potency [8]: inactive

CCNC(=O)N1CCN(CCCC(c2ccc(F)cc2)c2ccc(F)cc2)CC1
Potency [1]: inactive | Potency [9]: inactive | Potency [3]: inactive | Potency [4]: 7.5 µM (active) | activity change, positive = activation [5]: -50.1% [at 42.5 µM] | Potency [6]: inactive | Potency [7]: 16.9 µM (active) | Potency [8]: inactive

CC1(C)C2=CCCC(C)(C)[C@]23CC[C@H]1C3
Potency [1]: inactive | outcome [2]: inactive | Potency [3]: inactive | Potency [6]: inactive | Potency [7]: inactive
